# According to PubChem BioAssay (NCATS):
# Inconclusive results are not listed. The source made the active and inactive calls. Unless noted, calls come from the whole dose curve; as a rule, active = well fitted cell-killing curve with a large enough effect; inconclusive = small, poorly fitted or top-dose-only effect, or effect the other way; inactive = no such curve, though single readings can be large or run the other way.
# Tests used:
# [1] = Quantitative High-Throughput drug screen in 47 multiple myeloma cell lines against the NCATS MIPE library collection: UTMC2_PLB cell viability assay (AID 1919868); conditions: CellTiter-Glo ATP luminescence, 48 h; viability (% of DMSO control): at 45.8 µM (top of the series) unless noted; note: nearly all actives have a fitted effect of over 55% in size;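 for viability (% of DMSO control): 100% = DMSO-only wells and 0% = media-only wells without cells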
# How it was run: (§1)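 MIPE 4.0 approved/investigational drugs; 500 cells/well; 48 h 37 °C humidified 5% CO2; CTG luminescence readout; DMSO = 100%, media = 0% viability.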
# [2] = Quantitative High-Throughput drug screen in 47 multiple myeloma cell lines against the NCATS MIPE library collection: PE2_PLB cell viability assay (AID 1919869); conditions: PE2_PLB myeloma cells viability, ATP luminescence, 48 h; series mostly up to 45.8 µM; note: nearly all actives have a fitted effect of over 35% in size
# How it was run: as §1
# [3] = Quantitative High-Throughput drug screen in 47 multiple myeloma cell lines against the NCATS MIPE library collection: PCM6_Riken cell viability assay (AID 1919870); conditions: CellTiter-Glo ATP, 48 h; series mostly up to 45.8 µM; note: nearly all actives have a fitted effect of over 30% in size
# How it was run: as §1
# [4] = Quantitative High-Throughput drug screen in 47 multiple myeloma cell lines against the NCATS MIPE library collection: RPMI8226_ATCC cell viability assay (AID 1919871); conditions: RPMI8226 myeloma viability, CellTiter-Glo ATP luminescence, 48 h; series mostly up to 45.8 µM; note: nearly all actives have a fitted effect of over 30% in size
# How it was run: as §1
# [5] = Quantitative High-Throughput drug screen in 47 multiple myeloma cell lines against the NCATS MIPE library collection: KMS11_JCRBsus cell viability assay (AID 1919873); conditions: KMS11 myeloma viability, CellTiter-Glo ATP luminescence, 48 h; series mostly up to 45.8 µM; note: nearly all actives have a fitted effect of over 50% in size
# How it was run: as §1
# [6] = Quantitative High-Throughput drug screen in 47 multiple myeloma cell lines against the NCATS MIPE library collection: KMS28BM_JCRB cell viability assay (AID 1919874); conditions: CellTiter-Glo ATP, 48 h; series mostly up to 45.8 µM; note: nearly all actives have a fitted effect of over 35% in size
# How it was run: as §1
# [7] = qHTS drug screen for cell cycle checkpoint inhibitors in PARPi-resistant BRCA-mutant ovarian cancer cell lines. (AID 1963452; calls by dose curve); conditions: PEO1/OlaR viability, CellTiter-Glo luminescence, 96 h; for Z-AUC: stronger effect = lower value
# How it was run: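 PEO1, PEO4 and PEO1/OlaR ovarian cancer cells, 600 per well, exposed 96 h at 37C to a dilution series. Viability read by CellTiter-Glo luminescence, normalized to DMSO and empty wells; activity summarized as Z-AUC.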
# [8] = qHTS for identification of novel therapeutic agents for treatment of microphthalmiaassociated transcription factor (MiT) renal cell carcinoma (RCC) (AID 1963991; calls by dose curve); conditions: CellTiter-Glo, 48 h; for Potency: active = Z-AUC below -0.8 in all three lines; for z-score: stronger effect = lower value
# How it was run: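 Three TFE3-fusion RCC cell lines (UOK109, UOK124, UOK145), 500 cells/well, were exposed to the 1912-compound MIPE 4.0 library for 48 hours at 37 C. Viability was read by CellTiter-Glo luminescence, normalised to DMSO (100%) and empty wells (0%), with 11-concentration curve fits.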
# [9] = Quantitative High-Throughput drug screen in 47 multiple myeloma cell lines against the NCATS MIPE library collection: OPM2_DSMZ cell viability assay (AID 1919872); conditions: OPM2 myeloma viability, CellTiter-Glo ATP luminescence, 48 h; series mostly up to 45.8 µM; note: nearly all actives have a fitted effect of over 30% in size
# How it was run: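 Viability readout: CellTiter-Glo luminescence following 5 min room-temperature incubation with reagent. Prior exposure: 48 h, 37C, humidified 5% CO2, 500 cells per well.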
# [10] = measured here: PEO1 parental Z-AUC
# [11] = TFE3-RCC UOK109 viability, measured here: UOK109 Z-AUC
# [12] = TFE3-RCC viability, measured here: UOK124 Z-AUC
# [13] = TFE3-RCC viability, measured here: UOK145 Z-AUC
# Potency is the fitted concentration of half-maximal effect.
Structure (SMILES),Potency [1],Potency [2],Potency [3],Potency [4],Potency [5],Potency [6],Z-AUC [7],"Z-AUC [7, 10]",Z-AUC ([7]; measured here: PEO4 Z-AUC),Potency ([8]; TFE3-RCC UOK109 viability),"z-score [8, 11]","z-score [8, 12]","z-score [8, 13]",Potency [9],viability (% of DMSO control) [1],Potency [7]
CC1(O)CC(c2nc(-c3ccc4ccc(-c5ccccc5)nc4c3)c3c(N)nccn23)C1 (stereo unspecified),166 nM (active),1660 nM (active),14800 nM (active),235 nM (active),187 nM (active),148 nM (active),-2.04 (inactive),-0.993,-1.72,,,,,,,
COC(=O)[C@]12CCC(C)(C)C[C@@H]1[C@@H]1C(=O)C=C3[C@@]4(C)C=C(C#N)C(=O)C(C)(C)[C@@H]4CC[C@@]3(C)[C@]1(C)CC2,372 nM (active),332 nM (active),332 nM (active),526 nM (active),187 nM (active),264 nM (active),,,,1180 nM (active),-1.73,-1.69,-1.96,,,
C=C1C(=CC=C2CCC[C@]3(C)[C@@H]([C@H](C)C=C[C@H](C)C(C)C)CC[C@@H]23)C[C@@H](O)C[C@@H]1O,2090 nM (active),16600 nM (active),1320 nM (active),14800 nM (active),526 nM (active),209 nM (active),0.703 (inactive),0.5,0.821,418 nM (active),-1.36,-0.997,-1.08,,,
Cc1[nH]c2ccccc2c1CCNCc1ccc(C=CC(=O)NO)cc1,14.8 nM (active),93.5 nM (active),66.2 nM (active),118 nM (active),,52.6 nM (active),,,,418 nM (active),-1.86,-3.24,-1.46,93.5 nM (active),,
COc1cc(=C2C=c3ccccc3=N2)[nH]c1=Cc1[nH]c(C)cc1C,2090 nM (active),1480 nM (active),5900 nM (active),1660 nM (active),,935 nM (active),,,,8330 nM (active),-1.08,-0.978,-0.974,4180 nM (active),,
CCOC(=O)C1=C(C)NC2=C(C(=O)CC(C)(C)C2)C1c1ccc(-c2ccccc2)cc1 (stereo unspecified),18700 nM (active),20900 nM (active),20900 nM (active),23500 nM (active),18700 nM (active),,0.483 (inactive),0.756,0.977,,,,,,,
COc1cc2c(Oc3ccc(NC(=O)C4(C(=O)Nc5ccc(F)cc5)CC4)cc3F)ccnc2cc1OCCCN1CCOCC1,3320 nM (active),8330 nM (active),10500 nM (active),13200 nM (active),1180 nM (active),3320 nM (active),-0.782 (inactive),-0.246,-0.374,,,,,,,
C[C@]1(CO)CN(c2cc(C(=O)Nc3ccc4c(c3)-c3c(c(C(N)=O)nn3-c3ccc(F)cc3)CC4)c(Cl)cn2)C[C@@]1(C)CO,11800 nM (active),11800 nM (active),16600 nM (active),2960 nM (active),3720 nM (active),,,,,,,,,,,
COc1cc2ncnc(Nc3ccc(F)c(Cl)c3)c2cc1NC(=O)C=CCN1CCCCC1,10500 nM (active),6620 nM (active),3320 nM (active),18700 nM (active),8330 nM (active),6620 nM (active),,,,,,,,,,
COc1cc2c(Oc3ccc(-c4cnc(Nc5ccc(F)cc5)n(C)c4=O)cc3F)ccnc2cc1OCCCN1CCOCC1,5260 nM (active),14800 nM (active),7430 nM (active),5900 nM (active),935 nM (active),4180 nM (active),-1.38 (inactive),-0.565,-0.285,,,,,,,
CC1(C)CC(=O)c2c(C(F)(F)F)nn(-c3ccc(C(N)=O)c(NC4CCC(OC(=O)CN)CC4)c3)c2C1 (stereo unspecified),209 nM (active),209 nM (active),74.3 nM (active),,118 nM (active),187 nM (active),-1.29 (inactive),-0.877,-0.312,,,,,296 nM (active),,
CN(C)CCCN=c1c2ccccc2n(C)c2[nH]c(=O)n(C)c(=O)c12,,16600 nM (active),14800 nM (active),,14800 nM (active),16600 nM (active),0.193 (inactive),1.79,1.54,,,,,20900 nM (active),91.5% (active),
CC[C@H](CO)Nc1nc(NCc2ccccc2)c2ncn(C(C)C)c2n1,23500 nM (active),14800 nM (active),9350 nM (active),,20900 nM (active),,0.956 (inactive),1.03,1.29,,,,,,,
COc1ccc(C(=O)CC2(O)C(=O)Nc3c(Cl)ccc(Cl)c32)cc1 (stereo unspecified),4180 nM (active),4180 nM (active),,2640 nM (active),1320 nM (active),,-0.119 (inactive),-0.455,-0.085,,,,,9350 nM (active),,
Cc1cc(N2CCOCC2)cc2[nH]c(-c3c(NC[C@@H](O)c4cccc(Cl)c4)cc[nH]c3=O)nc12,66.2 nM (active),148 nM (active),332 nM (active),,26.4 nM (active),,-0.44 (inactive),-0.435,-0.57,,,,,3720 nM (active),,
COc1ccc(OC)c(-c2nnc3ccc(-c4ccc(OC)c(O[C@@H]5CCOC5)c4)nn23)c1,9350 nM (active),8330 nM (active),7430 nM (active),,6620 nM (active),7430 nM (active),-1.33 (inactive),-1.59,-1.98,,,,,23500 nM (active),,
CC(=O)OCC(=O)[C@@]1(O)[C@H](C)C[C@H]2[C@@H]3C=C(C)C4=Cc5c(cnn5-c5ccccc5)C[C@]4(C)[C@@H]3[C@@H](O)C[C@@]21C,11800 nM (active),8330 nM (active),3320 nM (active),,,inactive,-0.679 (inactive),0.732,-0.158,,,,,20900 nM (active),,
COc1cc2c(Oc3ccc4[nH]c(C)cc4c3F)ncnc2cc1OCCCN1CCCC1,26400 nM (active),13200 nM (active),2350 nM (active),,2960 nM (active),16600 nM (active),-0.035 (inactive),0.995,0.0837,,,,,,,
Cc1c(C)n(Cc2ccc(-c3ccccc3C(=O)O)cc2)c2ccc(C(=O)N[C@@H](C)c3ccc([N+](=O)[O-])cc3)cc12,20900 nM (active),11800 nM (active),,inactive,18700 nM (active),,0.131 (inactive),0.774,0.226,,,,,inactive,,
Cc1cc(Nc2cc(NC(=O)c3c(Cl)cccc3Cl)ccn2)nc(N)n1,2960 nM (active),2960 nM (active),2350 nM (active),,372 nM (active),,-0.241 (inactive),-1.26,-0.959,,,,,,,
COc1ccc(-c2cc3c(C)nc(N)nc3n(C3CCC(OCCO)CC3)c2=O)cn1 (stereo unspecified),52.6 nM (active),46.9 nM (active),264 nM (active),,7.4 nM (active),59 nM (active),,-1.22,-1.44,11.8 nM (active),-2.89,-1.31,-2.61,66.2 nM (active),,490 nM (active)
C[C@@H]1COC(Nc2ccc3ncnc(Nc4ccc(OCc5nccs5)c(Cl)c4)c3c2)=N1,2960 nM (active),4180 nM (active),,33200 nM (active),18700 nM (active),,,,,,,,,26400 nM (active),,
Cc1nc2ccc(CN(C)c3ccc(C(=O)N[C@@H](CCC(=O)O)C(=O)O)s3)cc2c(=O)[nH]1,1660 nM (active),inactive,,inactive,9.3 nM (active),inactive,-1.54 (inactive),-1.34,-0.15,,,,,,,
CC(C)(C)c1cnc(CSc2cnc(NC(=O)C3CCNCC3)s2)o1,187 nM (active),296 nM (active),,332 nM (active),132 nM (active),148 nM (active),-0.758 (inactive),-1.2,-0.895,,,,,235 nM (active),,
CC1=C(CO)C(=O)O[C@@H]([C@@H](C)[C@H]2CC[C@H]3[C@@H]4C[C@H]5O[C@]56[C@@H](O)C=CC(=O)[C@]6(C)[C@@H]4CC[C@]23C)C1,296 nM (active),166 nM (active),166 nM (active),,93.5 nM (active),132 nM (active),,,,,,,,,,
CC=C1NC(=O)[C@H]2CSSCCC=C[C@H](CC(=O)N[C@H](C(C)C)C(=O)N2)OC(=O)[C@H](C(C)C)NC1=O,33.2 nM (active),59 nM (active),,26.4 nM (active),18.7 nM (active),16.6 nM (active),,,,33.2 nM (active),-2.23,-4.08,-2.33,29.6 nM (active),,
Cc1cc(CN2CCN(c3c(Br)cnc4nc(-c5ccc(N6CCN(C)CC6)cc5)[nH]c34)CC2)no1,10500 nM (active),6620 nM (active),3320 nM (active),,,2960 nM (active),0.133 (inactive),0.0389,-0.2,,,,,18700 nM (active),,
CCN(CC)CCCCNc1ncc2cc(-c3cc(OC)cc(OC)c3)c(NC(=O)NC(C)(C)C)nc2n1,16600 nM (active),20900 nM (active),5260 nM (active),,23500 nM (active),,-1.19 (inactive),1.07,0.00955,,,,,20900 nM (active),,
